Assay outcomes as filed in PubChem.
TDP1 cell CPT: qHTS for Inhibitors of human tyrosyl-DNA phosphodiesterase 1 (TDP1): qHTS in cells in presence of CPT. chicken DT40 Tdp1-/-;hTDP1 cells + 20 nM CPT, ATP luminescence, 48 h. Potency, µM (doses to about 46.2 µM), inactives show top-dose activity change, negative = growth inhibition, usual class: inhibitors. 420,000 tested, 12% active; further: on the % scale 0 is the no-effect control and ±100 the full control effect; nearly all actives have a fitted effect of over 55% in size
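Chicken DT40 Tdp1-/- cells stably complemented with human TDP1 were seeded at 400 cells/well in medium containing 20 nM camptothecin, exposed to pin-transferred compounds, and grown at 37 °C for at least 48 hr. Viability was read as ATP luminescence.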
S2 tox: Viability Counterscreen for Primary qHTS for Inhibitors of ATXN expression; Potency, µM (top dose mostly 56.7 µM), most hits filed as cytotoxic; AID 651635, 2014; S2 cells (HEK-293 line with an ATXN2-luciferase reporter) viability, CellTiter-Fluor protease fluorescence, 24 h; 400,000 tested, 0.49% active; further: nearly all actives have a fitted effect of over 40% in size
ATXN2 expr inh: Primary qHTS for Inhibitors of ATXN expression. HEK-293 ATXN2-luciferase reporter, luminescence, 24 h. Potency, µM (top dose mostly 57 µM), inactives show at the top dose activity change, negative = inhibition, hits mostly inhibitors. 360,000 tested, 0.72% active; further: on the % scale 0 is the no-effect control and ±100 the full control effect; nearly all actives have a fitted effect of over 55% in size
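ATXN2-luciferase reporter cells (luciferase flanked by upstream and downstream ATXN2 gene portions) were treated 24 h at 37 °C with compounds at up to 57 uM. SteadyGlo luminescence gave expression; GF-AFC fluorescence gave viability.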
HepG2 tox: qHTS for Inhibitors of TGF-b: Cytotox Counterscreen. AID 588856, 2011. Potency, µM (highest dose often 46.1 µM), for the others: top-dose activity change, negative = cytotoxicity, usual class: cytotoxic. HepG2 CAGA-GFP viability, ATP luminescence, 18 h. 410,000 tested, 0.76% active
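CellTiter-Glo luminescence gave cytotoxicity after 18 hours at 37 degrees C. The cells were HepG2 CAGA-GFP in 1% FBS DMEM, stimulated with 500 pg/mL TGF-beta after compound addition. %Activity was normalised to no-cell wells (complete cell-killing) and DMSO (no toxicity), and curves were fitted and classified.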
DT40 TDP1 no CPT: qHTS for Inhibitors of human tyrosyl-DNA phosphodiesterase 1 (TDP1): qHTS in cells in absence of CPT; DT40 Tdp1-/- hTDP1 cells, no CPT, ATP luminescence, 48 h; Potency, µM (top dose mostly 46.2 µM), for inactives: top-dose activity change, negative = growth inhibition, most hits filed as inhibitors; 420,000 tested, 15% active; AID 686978, 2013; further: on the % scale 0 is the no-effect control and ±100 the full control effect; nearly all actives have a fitted effect of over 55% in size
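DT40 Tdp1-/-;hTDP1 cells, no CPT (DMSO vehicle only), 400 cells/well; compounds pin-transferred; ≥48 hr, 37 °C; CellTiter-Glo 30 min RT dark, luminescence read.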
TGFb SMAD3 inh: qHTS for Inhibitors of TGF-b | 410,000 tested, 1.2% active | Potency, µM (titrated, usually from 46.1 µM), inactives show top-dose activity, negative = inhibition, hits mostly inhibitors | AID 588855, 2011 | HepG2 CAGA-GFP TGF-b/SMAD3 reporter, GFP fluorescence, 18 h; TGF-beta stimulated, 500 pg/mL final; further: on the % scale 0 is the no-effect control and ±100 the full control effect; nearly all actives have a fitted effect of over 65% in size
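First, reporter cells (HEPG2 CAGA-GFP) rested 2 h at 37 degrees C. Next, compounds were pinned in and TGF-beta added to 500 pg/mL final. After 18 h, GFP was imaged per cell and summed per well.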
An asterisk follows results filed as active; ! = not active in a repeat; [ ] = dose if it differs, or a comment. Sampled rows, rich in hits. Any-hit rate of the full collection: about 17%. The call rests on the fitted dose curve; in most records, active means well fitted curve in the direction sought with a large enough effect; inconclusive means small, poorly fitted or top-dose-only effect, or another doubt; inactive means no such curve, though single readings can be large; an effect the other way counts as inactive or inconclusive. Potency means the concentration at half of the fitted maximal effect.

How did Cc1ccccc1-n1ncc2c([N+](=O)[O-])cc([N+](=O)[O-])cc21 do in these assays?
TDP1 cell CPT: 26µM*; S2 tox: inactive; ATXN2 expr inh: -25%; HepG2 tox: -63%; DT40 TDP1 no CPT: 21µM*; TGFb SMAD3 inh: inconclusive

Results for CCOC(=O)[C@]12CCC=C1N(Cc1ccc(Cl)cc1Cl)C(=O)[C@H](CC(=O)N1CCOCC1)C2 ?
TDP1 cell CPT: inconclusive; S2 tox: inactive; ATXN2 expr inh: -9%; DT40 TDP1 no CPT: 21µM*

How did O=C(Nc1ccc(-n2cccn2)cc1)C1CCCCN1Cc1cccc2c1OCO2 (configuration not stated) do in these assays?
TDP1 cell CPT: 6.5µM*; S2 tox: inactive; HepG2 tox: 20%; DT40 TDP1 no CPT: 4.6µM*; TGFb SMAD3 inh: 2%

What do the screens show for `CC(C)CN1CCN(Cc2c[nH]c3ccccc23)CC1CCO` (configuration not stated)?
TDP1 cell CPT: 8.2µM*; S2 tox: inactive; ATXN2 expr inh: -5%; HepG2 tox: -6%; DT40 TDP1 no CPT: inconclusive; TGFb SMAD3 inh: -16%

Results for CC1(C)[C@@H]2CC[C@@]1(C)C(=O)C2 ?
TDP1 cell CPT: 8.4µM*!; S2 tox: inactive; ATXN2 expr inh: -3%; DT40 TDP1 no CPT: 3.3µM*!

How did COc1ccc2nc(C)cc(N3CCN(S(=O)(=O)c4ccccc4F)CC3)c2c1 do in these assays?
TDP1 cell CPT: inconclusive; S2 tox: inactive; ATXN2 expr inh: -37%; HepG2 tox: -45%; DT40 TDP1 no CPT: 3.3µM*; TGFb SMAD3 inh: -20%

Results for C[C@H]1CN([C@@H](C)CO)C(=O)CCCn2cc(nn2)CO[C@@H]1CN(C)C(=O)c1cc(-c2ccccc2)on1 ?
TDP1 cell CPT: inconclusive; S2 tox: inactive; ATXN2 expr inh: -6%; HepG2 tox: -22%; DT40 TDP1 no CPT: inconclusive; TGFb SMAD3 inh: 2%

Results for CC(Sc1ccccc1F)C(=O)Nc1ccc2c(c1)OCCO2 (configuration not stated) ?
TDP1 cell CPT: -6%; S2 tox: inactive; ATXN2 expr inh: 40%; HepG2 tox: 4%; DT40 TDP1 no CPT: -6%; TGFb SMAD3 inh: -2%

How did CC(=O)OCC(=O)[C@@]1(O)CC[C@H]2[C@@H]3CCC4=CC(=O)CC[C@]4(C)C3=CC[C@@]21C do in these assays?
TDP1 cell CPT: 3%; DT40 TDP1 no CPT: -23%

What do the screens show for `CN(C)CCNc1ccc2ncn3c4ccc(O)cc4c(=O)c1c23`?
TDP1 cell CPT: 0.052µM*; S2 tox: inactive; ATXN2 expr inh: 4µM*; HepG2 tox: 1%; DT40 TDP1 no CPT: 0.023µM*; TGFb SMAD3 inh: inconclusive

What do the screens show for `CON(C)C(=O)CCN(C(=O)OC(C)(C)C)c1ccccc1`?
TDP1 cell CPT: -16%; S2 tox: inactive; ATXN2 expr inh: 0%; HepG2 tox: 0.56µM*; DT40 TDP1 no CPT: -17%; TGFb SMAD3 inh: 27%

What do the screens show for `O=C(Nc1nc2nccc(-c3ccccc3)n2n1)c1ccc(F)cc1`?
TDP1 cell CPT: -5%; S2 tox: inactive; ATXN2 expr inh: 1%; HepG2 tox: 1%; DT40 TDP1 no CPT: -2%; TGFb SMAD3 inh: -3%

What do the screens show for `C[C@H](CO)N1C[C@H](C)[C@H](CN(C)S(=O)(=O)c2cccc(F)c2)OCc2ccccc2-c2c(n(C)c3ccccc23)C1=O`?
TDP1 cell CPT: 10µM*; S2 tox: inconclusive; ATXN2 expr inh: inconclusive; HepG2 tox: -33%; DT40 TDP1 no CPT: 16µM*; TGFb SMAD3 inh: inconclusive

What do the screens show for `Cc1cc(C)c(NC(=O)CN(C)S(=O)(=O)c2ccc3c(c2)CCC(=O)N3)c(C)c1`?
TDP1 cell CPT: -13%; S2 tox: inactive; ATXN2 expr inh: 9%; HepG2 tox: 1%; DT40 TDP1 no CPT: -24%; TGFb SMAD3 inh: inconclusive

Results for Cc1cccc(NC(=O)NCC(c2cccnc2)N2CCOCC2)c1 (configuration not stated) ?
TDP1 cell CPT: -17%; S2 tox: inactive; ATXN2 expr inh: 2%; HepG2 tox: -1%; DT40 TDP1 no CPT: -12%; TGFb SMAD3 inh: 12%

What do the screens show for `N#Cc1ccc(COC(=O)CC(NC(N)=O)c2ccc(Cl)cc2)cc1` (configuration not stated)?
TDP1 cell CPT: 6%; S2 tox: inactive; ATXN2 expr inh: 0%; HepG2 tox: -2%; DT40 TDP1 no CPT: -3%; TGFb SMAD3 inh: 3%

What do the screens show for `c1ccc(N2CCN(c3ccccc3)C2c2cccs2)cc1`?
TDP1 cell CPT: -4%; S2 tox: inactive; ATXN2 expr inh: 37%; HepG2 tox: -15%; DT40 TDP1 no CPT: -13%; TGFb SMAD3 inh: 1%

How did O=S(=O)(NCCc1ccccc1)c1cccc2nsnc12 do in these assays?
TDP1 cell CPT: -3%; S2 tox: inactive; ATXN2 expr inh: 7%; HepG2 tox: -13%; DT40 TDP1 no CPT: -12%; TGFb SMAD3 inh: 4%

How did COc1ccc(CNC(=O)c2c(O)nc3c(C)cccn3c2=O)cc1 do in these assays?
TDP1 cell CPT: inconclusive; S2 tox: inactive; ATXN2 expr inh: 2%; HepG2 tox: 0%; DT40 TDP1 no CPT: 12µM*; TGFb SMAD3 inh: 15%

How did CC(NC1c2ccccc2-c2ccccc21)c1ccccc1 (configuration not stated) do in these assays?
TDP1 cell CPT: inconclusive; S2 tox: inactive; ATXN2 expr inh: -21%; HepG2 tox: -8%; DT40 TDP1 no CPT: inconclusive; TGFb SMAD3 inh: -1%

What do the screens show for `Cc1cccc(C(=O)N2CCC(c3nc(-c4ccc(S(=O)(=O)N5CCOCC5)cc4)no3)CC2)c1`?
TDP1 cell CPT: 16µM*; S2 tox: inconclusive; ATXN2 expr inh: -9%; HepG2 tox: -3%; DT40 TDP1 no CPT: 21µM*; TGFb SMAD3 inh: 4%

Results for Cc1ccc(S(=O)(=O)N2CCC(=O)N(CCOCc3cccc(F)c3)CC2)cc1 ?
TDP1 cell CPT: -24%; S2 tox: inactive; ATXN2 expr inh: 1%; HepG2 tox: -7%; DT40 TDP1 no CPT: inconclusive; TGFb SMAD3 inh: -19%

Results for Cc1cc(C(=O)CSc2nnnn2-c2ccccc2)c(C)n1CCc1ccccc1 ?
TDP1 cell CPT: -7%; S2 tox: inactive; ATXN2 expr inh: -29%; HepG2 tox: -7%; DT40 TDP1 no CPT: inconclusive; TGFb SMAD3 inh: 3%
